Cruzain Triton: inhibitors of Trypanosoma cruzi cruzain with detergent. P25779. purified cruzain, Z-FR-AMC fluorescence, 0.01% Triton. Potency, µM, without a hit: max response, negative = inhibition, usual class: inhibitors. actives 0.43% (n = 200,000). AID 1478;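 note: plate controls were neutral wells for no effect and buffer without enzyme for full effect; nearly all actives have a fitted effect of over 40% in size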
Target sequence (P25779 123-467 limits assumed): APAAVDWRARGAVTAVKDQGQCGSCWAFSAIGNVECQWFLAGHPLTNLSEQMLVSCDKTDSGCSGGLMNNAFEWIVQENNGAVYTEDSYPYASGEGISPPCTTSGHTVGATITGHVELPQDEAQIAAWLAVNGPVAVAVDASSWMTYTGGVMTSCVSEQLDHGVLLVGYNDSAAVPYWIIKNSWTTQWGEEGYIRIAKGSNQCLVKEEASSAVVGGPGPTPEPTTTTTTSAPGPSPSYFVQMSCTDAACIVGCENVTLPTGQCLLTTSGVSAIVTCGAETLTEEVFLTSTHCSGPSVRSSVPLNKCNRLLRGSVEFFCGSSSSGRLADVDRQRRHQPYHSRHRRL
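Enzyme 1.5 nM, Z-FR-AMC 2 uM, NaOAc 100 mM pH 5.5, DTT 5 mM, Triton X-100 0.01%; 15 min RT compound preincubation; kinetic ex360/em450, 60 s delta.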
Cruzain inh noDet: inhibitors of Trypanosoma cruzi cruzain without detergent; P25779; purified cruzain, Z-FR-AMC fluorescence, no detergent; Potency, µM, for the others: max response, negative = inhibition, actives largely listed as inhibitors; actives 2.3% (n = 200,000); AID 1476;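 note: plate controls were enzyme without inhibitor for no effect and buffer without enzyme for full effect; nearly all actives have a fitted effect of over 40% in size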
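Purified cruzain at 1.5 nM, pre-incubated 15 min with compound at room temperature in 100 mM sodium acetate pH 5.5, 5 mM DTT, 0.00005% Triton X-100. Reaction started with 2 uM Z-FR-AMC; AMC fluorescence increase over 60 s gives rate.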
An asterisk follows results filed as active; ? = inconclusive; ! = not confirmed by another sample. Hits are enriched below; roughly 2.4% of the tested compounds scored in any of these assays. Calls come from the whole dose curve; as a rule, active = well fitted curve in the direction sought with a large enough effect; inconclusive = small, poorly fitted or top-dose-only effect, or another doubt; inactive = no such curve, though single readings can be large; an effect the other way counts as inactive or inconclusive. Potency is the fitted concentration of half-maximal effect.

SMILES | Cruzain Triton | Cruzain inh noDet
Cc1ccccc1-c1nc(-c2ccc(NC(=O)c3cccs3)cc2)no1 | 3% | ?
O=C(Nc1nc(-c2ccccc2)cs1)C1CCCN(S(=O)(=O)c2cccc([N+](=O)[O-])c2)C1 (configuration not stated) | -4% | 7.9µM*
O=C(Nc1cccc(C(F)(F)F)c1)c1cc(-c2ccc3c(c2)OCCO3)on1 | -9% | 9%
Cc1ccc(N(C(=O)COc2ccccc2C)S(=O)(=O)c2ccc(Cl)cc2)cc1 | -5% | -22%
Cc1cc(C)c2nc(C)cc(Nc3cccc(C(=O)O)c3)c2c1 | -21% | -7%
O=c1c(NCc2ccccc2Cl)nccn1-c1ccccc1 | -5% | -29%
O=C(N/N=C1/C(=O)c2cccc3cccc1c23)c1ccc(Cl)cc1 | 10µM* | -27%
COC(=O)CN(C#N)c1nc(C)cc(C)n1 | -2% | -2%
COc1cccc(C(=O)N/N=C/c2ccc(Oc3ccc([N+](=O)[O-])cn3)c(OC)c2)c1 | -1% | -5%
Cc1cc(C)nc(SCc2nnc(SCC(=O)Nc3nc(-c4ccccc4)cs3)n2-c2ccccc2)n1 | 5% | ?
CC(C)[C@@H](CC(=O)N[C@@H]1CCCC[C@H]1C(=O)N[C@H](CC(=O)N[C@@H](CCC(=O)O)CC(=O)O)Cc1ccccc1)NC(=O)C[C@H](Cc1ccccc1)NC(=O)[C@@H]1CCCC[C@H]1N | 7% | ?
O=C(Nc1ccc(Cl)cc1)C1CCC(CNS(=O)(=O)c2ccc(Br)s2)CC1 (configuration not stated) | -2% | 25µM*
COc1ccc(NC(=O)/C(=C\c2ccc(OS(=O)(=O)c3ccc(C)cc3)cc2)NC(=O)c2ccccc2)cc1 | 3% | 7.9µM*
O=C(COC(=O)CSc1cccc2cccc(Cl)c12)Nc1ncc(C(F)(F)F)cc1Cl | ? | 25µM*
Cc1cccc(Nc2nc3c(S(=O)(=O)c4ccccc4)nnn3c3ccccc23)c1 | -3% | 25µM*
Cc1ccc(N=Nc2c(O)ccc3cc(S(=O)(=O)O)ccc23)cc1 | -14% | ?
C=CCn1cc(/C=N\NC(=O)c2cc3c(ccc4ccccc43)o2)c2ccccc21 | 0% | 16µM*
Cc1cc(OI)c(C(C)C)cc1-c1cc(C(C)C)c(OI)cc1C | 0% | -27%
COc1ccc(N2C(N)=C(C#N)C(c3cc(CN4CCOCC4)cs3)C3=C2CCCC3=O)cc1 (configuration not stated) | -3% | -17%
Cc1cc2cc(C#N)c(NCCNC(=S)NCCCN3CCOCC3)nc2cc1C | 25µM* | ?
CCC(C)NC(=O)c1ccc2nc(CCc3ccccc3)oc2c1 (configuration not stated) | -1% | -1%
COc1ccc2[nH]cc(CCNc3ncncc3-c3ccccc3C(F)(F)F)c2c1 | -2% | 1%
CC(C)CC(NC(=O)C(CC(C)C)NC(=O)OC(C)(C)C)C(N)=O (configuration not stated) | ? | 16µM*
O=C(Nc1ccc(C(=O)N2CCN(c3ccc(Cl)cc3)CC2)cc1)c1nsc2ccccc12 | -2% | -10%
Nc1ccc(N2CCCCCC2)cc1 | -9% | 32µM*
SMILES | Cruzain Triton | Cruzain inh noDet
CCn1c(C)c(C)c2cc(C(=O)NCc3ccc(OC(C)C)cc3)ccc21 | -6% | -4%
O=C(O)c1nnsc1-c1ccc(-c2snnc2C(=O)O)cc1 | 1% | -1%
CCOc1ccc(NC(=O)CC2C(=O)N(c3ccccc3)C(=O)N2Cc2cccc(OC)c2)cc1 (configuration not stated) | -4% | -7%
CCCCCn1c(CNC(=O)c2ccc(F)cc2)nc2ccccc21 | -18% | 16%
N#Cc1nc(Cc2cccc3ccccc23)oc1N1CCOCC1 | -3% | 8%
Cc1ccc(/C=N/N2CCN(Cc3cccc4ccccc34)CC2)s1 | 0% | 10µM*
CC(C)(C)OC(=O)N1CCC(c2c(C(=O)NCCN3CCCC3)cnn2-c2ccc(Cl)cc2)CC1 | -2% | 21%
COc1ccccc1CNc1ncnc2ccc(-c3ccccc3C#N)cc12 | -6% | ?
O=c1c2ccccc2[nH]c(=S)n1CCc1ccccc1 | 2% | ?
CCCCN(CC)C(=O)CCCn1c(=O)c2cccn2c2ccccc21 | -4% | -6%
O=C(/C=C/Nc1ccc(S(=O)(=O)Nc2ncccn2)cc1)c1ccc(Cl)c(Cl)c1 | -5% | 32µM*
COc1cccc(CN(C(=O)c2oc3cc(C)ccc3c2C)C2CCS(=O)(=O)C2)c1 (configuration not stated) | -7% | ?
Cc1ccc(-c2nnc(SCC(=O)n3c4c(c5ccccc53)CCCC4)o2)cc1 | 1% | -18%
COc1ccc(OC)c(Nc2nc(-c3cccs3)cs2)c1 | -3% | ?
COc1ccc(/C=C2/SC(=S)N(n3c(C)ccc3C)C2=O)cc1 | -5% | 25µM*
CCCCN(c1ccccc1)c1ncnc2c1cnn2-c1ccc(Cl)cc1 | 1% | 11%
CCCN(CCC)C(=O)Cn1c(=O)n(-c2cccc(C(F)(F)F)c2)c(=O)c2c(C)c(C)sc21 | -4% | 4%
COc1ccc(C(=O)NC2c3ccccc3-c3ccccc32)cc1 | 2% | 20µM*
Cc1cc(N)c2ccccc2[n+]1CCCCCCCCCC[n+]1c(C)cc(N)c2ccccc21 | 13µM*! | ?
COc1ccc(S(=O)(=O)Nc2ccc3c(c2)OCO3)cc1 | 2% | 2%
COc1ccc(/C=N/NC(=O)c2[nH]c3ccc(Br)cc3c2-c2ccccc2)cc1 | 1% | ?
Cc1ccc(C)c(NC(=O)CSc2nnc(-c3ccccc3)o2)c1 | 0% | -4%
O=C(Cc1sc(-c2ccccc2Cl)nc1-c1ccccc1)Nc1ccc(F)cc1 | 5% | 16µM*
CCc1ccccc1NC(=O)C(=O)NCCCN1CCOCC1 | -2% | -4%
COc1ccc(-c2noc(CC(=O)Nc3cc(OC)ccc3OC)n2)cc1 | -6% | 4µM*
SMILES | Cruzain Triton | Cruzain inh noDet
Cc1ccc(C(C)C)c(OCCSc2nc(-c3cccs3)nc3cc(=O)[nH]n23)c1 | 1% | 7.9µM*
Cc1ccc(S(=O)(=O)c2c(Nc3cc(C)ccc3C)sc(C(=O)c3ccc4c(c3)OCO4)c2N)cc1 | 9% | -27%
O=C(CSc1ccccc1)N1CCc2c([nH]c3ccccc23)C1c1ccc(F)cc1 (configuration not stated) | 2% | ?
Cc1nc(N2CCOCC2)c2c(C(=O)N3CCN(c4cc(Cl)ccc4C)CC3)c(C)oc2n1 | -3% | ?
Cc1nn(C)c2c1c(C(F)(F)F)cc(=O)n2C(C)C(=O)NCc1ccccc1 (configuration not stated) | -1% | 10%
CC(C)c1ccc(NC(=O)Cn2nnc(C(=O)NCc3cccs3)c2N)cc1 | 0% | -7%
CC1(C)CC2CC(C)(CN2C(=O)COC(=O)c2cc(Cl)cc(Cl)c2N)C1 (configuration not stated) | -8% | 0%
COc1ccc(CCC(=O)c2c(O)cc(O[C@@H]3O[C@H](CO)[C@@H](O)[C@H](O)[C@H]3O[C@@H]3O[C@@H](C)[C@H](O)[C@@H](O)[C@H]3O)cc2O)cc1O | 9% | ?
Cc1ccc(S(=O)(=O)OC2CCN(C)CC2)cc1 | -2% | 5%
COc1ccc(OC)c(/C=N/NC(=O)CC2C(=O)NN=C2C)c1 (configuration not stated) | -28% | 32µM*
O=C(Nc1cccc(C(F)(F)F)c1)Nc1ccc(N2CCCC2)c(S(=O)(=O)Nc2ccccc2Cl)c1 | 0% | 6.3µM*

Screening results as filed in PubChem.
